Assay outcomes: PubChem BioAssay, National Center for Advancing Translational Sciences (NCATS)
Hits are enriched below; roughly 7.1% of the tested compounds scored in any of these assays.
ATXN viability: cell viability loss in ATXN counter-screen; Potency, µM (highest dose often 56.7 µM), usual class: cytotoxic; hit rate 0.49% among 400,000; S2 cells (HEK-293 line with an ATXN2-luciferase reporter) viability, CellTiter-Fluor protease fluorescence, 24 h; AID 651635; note: potency is the fitted concentration of half-maximal effect; nearly all actives have a fitted effect of over 40% in size
PINK1 modulator: modulators of PINK1 expression; PINK1 immunofluorescence, high-content cytometry, 24 h; AID 624263; Potency, µM (highest dose often 76.6 µM), inactives show at the highest dose activation (PINK1 increase), actives largely listed as activators; hit rate 0.2% among 410,000; active = well fitted activation curve with a large enough effect; inconclusive = small, poorly fitted or top-dose-only effect; cell line not stated here; note: potency is the fitted concentration of half-maximal effect; % of control where 0% means no effect; nearly all actives have a fitted effect of over 65% in size
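PINK1 protein level read as immunofluorescence by microplate cytometer in a fixed, stained stable cell line after 24 h exposure to five compound concentrations, with CCCP as control.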
ATXN2 expr inh: ATXN2 expression inhibition | AID 1745845 | hit rate 0.72% among 360,000 | HEK-293 ATXN2-luciferase reporter, luminescence, 24 h | Potency, µM (series often up to 57 µM), without a hit: at the top dose activity change, negative = inhibition, usual class: inhibitors; note: potency is the fitted concentration of half-maximal effect; % is set by controls: 0 for no effect and ±100 for the full control effect; nearly all actives have a fitted effect of over 55% in size
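qHTS (up to 57 uM final) was run with 24 h compound exposure of reporter cells at 37 °C. Each well was multiplexed: SteadyGlo luminescence measured ATXN2-luciferase expression after a fluorogenic Gly-Phe-AFC viability readout (25 uM final).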
MCF10A rerep: DNA re-replication induction in MCF 10a cells; MCF 10A DNA re-replication, Hoechst nuclear intensity, 48 h; Potency, µM (highest dose often 46.1 µM), for inactives: at the top dose activity, positive = re-replication, actives largely listed as activators; hit rate 2.9% among 350,000; note: potency is the fitted concentration of half-maximal effect; % of control where 0% means no effect; nearly all actives have a fitted effect of over 50% in size
IL1B secr inh: inflammasome signaling inhibition, IL-1 beta readout; hit rate 4.7% among 360,000; THP-1 LPS/ATP IL-1B secretion, AlphaLISA, 16 h; stronger effect = lower value; activity change, % at 57.5 µM; AID 743279; in the data active = activity change below about -50%; inconclusive = mostly about -30% to -49%; note: % is set by controls: 0 for no effect and ±100 for the full control effect
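THP-1 cells pretreated 1 hr with compounds (up to 57.5 uM final), then stimulated with LPS (250 ng/mL final) plus ATP (1.25 mM final); secreted IL-1B measured by AlphaLISA after 16 hr, decreased signal indicating inhibition.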
SW480 rerep: inducers of DNA re-replication in SW480 colon cancer cells; Potency, µM (doses to about 46.1 µM), for inactives: at the highest dose re-replication activation, most hits filed as activators; SW480 DNA re-replication, Hoechst DNA content imaging, 48 h; hit rate 1.8% among 340,000; note: potency is the fitted concentration of half-maximal effect; % of control where 0% means no effect; nearly all actives have a fitted effect of over 55% in size
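Hoechst fluorescence of nuclei (405 nm excitation, 500-530 nm emission) measured by plate-scanning imager after 48 hr compound exposure at 37 C; re-replication scored as increased number of nuclei with elevated intensity.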
Numbers without * were called inactive; i = inactive; ? = inconclusive; . = no result shown; [ ] = remark or other dose. Unless noted, calls come from the whole dose curve; as a rule, active = well fitted curve in the direction sought with a large enough effect; inconclusive = small, poorly fitted or top-dose-only effect, or another doubt; inactive = no such curve, though single readings can be large; an effect the other way counts as inactive or inconclusive.

SMILES	ATXN viability	PINK1 modulator	ATXN2 expr inh	MCF10A rerep	IL1B secr inh	SW480 rerep
O=C(NCC1CCCN(Cc2ccc3nonc3c2)C1)c1cccc(C(F)(F)F)c1 (configuration not stated)	?	0%	-19%	16%	-59*	4%
COC(=O)C1=C(C)N(Cc2ccccc2)C(=NCc2ccc(OC)cc2)N[C@H]1c1ccccc1	?	0%	?	?	-52*	0%
Cc1ccccc1S(=O)(=O)N1C[C@H]2CON(C)[C@H]2C[C@H]1c1cccc(Oc2ccccc2)c1	i	0%	5%	?	34	8.2µM*
Cc1cc(Cl)cc(C)c1OCCNCc1ccccc1	i	12%	-23%	?	-96*	0%
CC(C)CC(N)c1csc(Nc2cnccn2)n1 (configuration not stated)	?	2%	-37%	.	-16	.
CCCCCC1CCC(c2ccc(/C(N)=N/O)cc2)CC1 (configuration not stated)	?	5%	.	?	8	2.3µM*
CCc1ccc2[nH]c(=O)c(CN(CCN3CCCC3)C(=O)NC3CCCCC3)cc2c1	i	0%	2%	14%	-56*	3%
CCc1ccc(CCC(=O)Nc2sc3c(c2C#N)CCCC3)o1	?	15%[38.3 µM]	1%	4.6µM*	32	3.3µM*
O=C(O)/C=C/c1ccc2ccccc2c1	.	1%	.	.	.	.
Cc1c(C(=O)Nc2cccc(-c3nc4ccccc4s3)c2)oc2ccc(F)cc12	i	1%	23%	.	.	.
COc1cccc(C(=O)Oc2c(CN3CCOCC3)cc(Cl)c3cccnc23)c1	?	-2%	10µM*	14%	102	26%
COc1cccc(CNC(=O)CSc2ncc(S(=O)(=O)c3ccc(Br)cc3)c(=O)[nH]2)c1	i	1%	4%	.	.	.
O=C(N/N=C/c1cc(Cl)ccc1O)C(=O)Nc1ccccc1OC(F)(F)C(F)F	i	4%	13µM*	?	39	?
Cc1ccc(C)c(CN2C(=O)C3(c4ccccc42)N(c2ccc(Cl)cc2)C(=O)CS3(=O)=O)c1 (configuration not stated)	i	-4%	16%	.	.	.
CC(C)(C)[C@H](NC(=O)c1ccc(N)c(Cl)c1)C(=O)N1CCC[C@@H]1C(=O)N[C@H](C#N)CC(=O)O	.	.	-2%[5.55 µM]	.	.	.
CCc1sc(C(=O)Nc2nc(-c3ccccn3)cs2)cc1C	i	-3%	25µM*	?	113	?
COCCCNC(=O)c1ccc2c(c1)N=C(C)c1c(C)ccc(C)c1S2	?	1%	23%	.	.	.
Cc1ccc(-c2nnc(N3CC(C)OC(C)C3)c3ccccc23)cc1 (configuration not stated)	i	2%	-11%[11.3 µM]	-3%	-75*	-5%
CC(=O)O[C@@]12CO[C@@H]1C[C@H](O)[C@@]1(C)C(=O)[C@H](O)C3=C(C)[C@@H](OC(=O)C(O)[C@@H](NC(=O)OC(C)(C)C)c4ccccc4)C[C@@](O)([C@@H](OC(=O)c4ccccc4)[C@H]21)C3(C)C (some centres not stated)	.	7%	.	?	.	0.0075µM*
COc1ccc2nc(NC(=O)c3ccc(S(=O)(=O)N4CCCC(C)C4)cc3)sc2c1 (configuration not stated)	i	2%	-5%	.	.	.
CC(=O)c1cccc(NC(=O)C2(C)Cc3c(-c4cccc(C(F)(F)F)c4)ccnc3O2)c1 (configuration not stated)	?	3%	?	.	-10	.
O=C(COc1ccc(Br)cc1CNCCc1ccccc1)NCc1ccccc1	?	-2%	?	?	?	?
COc1ccc(CNC(=O)c2ccc3c(c2)nc2n3CCC(C)C2)c(OC)c1 (configuration not stated)	.	0%	.	.	.	.
CC(=O)Oc1ccc(C(=O)Nc2cc(NC(=O)c3ccc(OC(C)=O)cc3)cc(C(=O)NC(C)(C)C)c2)cc1	i	1%	1%	8%	-64*	1%
CC[C@]12c3[nH]c4cc(-c5ccco5)ccc4c3CCN1C(=O)[C@@H](CC(=O)NCc1ccco1)C[C@@H]2C(=O)N1CCN(C(=O)c2ccco2)CC1	i	1%	5%	21%	-4	?
SMILES	ATXN viability	PINK1 modulator	ATXN2 expr inh	MCF10A rerep	IL1B secr inh	SW480 rerep
CCCCC[n+]1ccn(C2=C([O-])c3ccccc3C(=O)/C2=N\S(=O)(=O)c2ccccc2)c1	i	1%	?	19%	20	11µM*
COc1ccc(Nc2cccccc2=O)cc1	i	-2%	61%	-183%[0.0737 µM]	?	-6%
Nc1ccc(CC(N)c2csc(Nc3cc(Oc4ccccc4)ncn3)n2)cc1 (configuration not stated)	i	4%	-7%	.	-85*	.
Cc1cc([N+](=O)[O-])ccc1NC(=O)Nc1ccc(F)cc1F	i	?	-24%	?	-82*	10%
Cc1noc(C)c1CSc1nc2ccccc2c(=O)n1-c1ccc(F)cc1F	i	4%	-14%	13µM*	-12	?
CCC1CN(C(=O)Nc2cccc3c2CCCC3)c2cc(C)ccc2O1 (configuration not stated)	.	1%	.	.	.	.
CC[C@H](CC[C@@H](C)[C@H]1CC[C@H]2[C@@H]3CC=C4C[C@@H](O)CC[C@]4(C)[C@@H]3CC[C@]12C)C(C)C	.	.	-9%	.	.	.
CCS(=O)(=O)c1nnnn1-c1ccccc1S(C)(=O)=O	?	26%[38.3 µM]	-26%	?	-97*	?
COc1ccc(Cl)cc1NC(=O)CN1CCC(n2nnc3cc(C)ccc32)CC1	?	1%	-17%	?	9	0%
COc1cc2[nH]c(=S)n(Cc3ccc(C)cc3)c(=O)c2cc1OC	i	6%	?	13µM*	11	20%
COc1ccc(C2=Nn3c(nnc3-c3ccccc3F)SC2)cc1OC1CCOC1 (configuration not stated)	?	18%	1%	?	.	10µM*
Cn1cnc([N+](=O)[O-])c1S(=O)(=O)c1cccc(Cl)c1	.	4%	?	3.7µM*	?	5.8µM*
Cc1sc2ncnc(N3CCC(C(=O)NNC(=O)COc4ccccc4Cl)CC3)c2c1C	?	-3%	-17%	4.1µM*	-24	4%
COc1cc2[nH]c3c(=O)n4c(nc3c2cc1OC)SCCC4	i	-1%	-17%	-13%	-61*	?
COc1cc(Br)c(/C=C/c2ccc3cccc(O)c3n2)cc1OC	.	5%	.	0%	-6	-15%
CCC(=O)Nc1cccc(C2=NOC3(C2)C[C@@H](C(N)=O)N(C(=O)COc2ccc(Cl)cc2)C3)c1 (some centres not stated)	i	0%	5%	-7%	-23	-4%
COc1ccc(NC(=O)CC2C(=O)N(c3ccc(C)cc3)C(=O)N2Cc2cccnc2)cc1 (configuration not stated)	.	2%	.	.	.	.
COc1ccccc1NC(=O)C1=C(C)Nc2c(C(=O)Nc3cccc(C)c3)cnn2C1c1ccccc1Cl (configuration not stated)	.	-3%	.	.	.	.
O=C1c2ccccc2-n2c1nc1ccccc1c2=O	i	1%	-7%	8%	-5	1.2µM*
Cc1noc2ncnc(Oc3ccc4ccccc4c3)c12	i	-1%	3%	0%	?	-2%
COc1cc(NC(=O)c2oc3ccccc3c2C)ccc1NC(=O)c1ccco1	.	8%	-5%	18µM*	-3	1%
Cc1cc(C)c(C)c(S(=O)(=O)N2CCN(CC(=O)c3c(N)n(Cc4ccccc4)c(=O)n(C)c3=O)CC2)c1C	?	0%	0%	13µM*	-29	?
